Data from PubChem BioAssay.
The source made the active and inactive calls.

Tests used:
[1] = tested on: Plasmodium falciparum Sir2 (PF13_0152, Sir2A); experiment: Plasmodium falciparum Sir2A binding compounds – biochemical, small-molecule microarray, 635 nm fluorescence, primary screen (AID 1098); details: fluorescence 635 nm, higher = more signal;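 also: score merges spot fluorescence intensity with its signal-to-noise ratio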
[2] = probe aDKK1 binding to arrayed compounds – biochemical, biotinylated probe, 635/667 nm fluorescence, primary screen (AID 1099); details: small-molecule microarray, higher = more signal;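 also: score merges 667nm spot fluorescence with signal to noise across triplicate slides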
[3] = probe aCHRDL2 binding to arrayed compounds – biochemical, biotinylated probe, 635/667 nm fluorescence, primary screen (AID 1100); details: small-molecule microarray, higher = more signal
[4] = change in splice reporter luminescence, either direction, cell-based, HEK293, spliceosome inhibition project, primary screen (AID 1101); details: HEK293 splicing luciferase reporter, 24 h, higher = more signal, called active from +8 up or from −8 down;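 also: HEK293 cells carrying a splicing-competent luciferase reporter gene; test concentration not given here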
[5] = target: Fibroblast growth factor 10 (Homo sapiens) (UniProt O15520); experiment: compounds binding fibroblast growth factor 10 – biochemical, small-molecule microarray, 635 nm fluorescence, primary screen (AID 1102); details: FGF10 binding, fluorescence 635 nm, higher = more signal
Sequence of Fibroblast growth factor 10 (Homo sapiens) (O15520 whole entry, looked up): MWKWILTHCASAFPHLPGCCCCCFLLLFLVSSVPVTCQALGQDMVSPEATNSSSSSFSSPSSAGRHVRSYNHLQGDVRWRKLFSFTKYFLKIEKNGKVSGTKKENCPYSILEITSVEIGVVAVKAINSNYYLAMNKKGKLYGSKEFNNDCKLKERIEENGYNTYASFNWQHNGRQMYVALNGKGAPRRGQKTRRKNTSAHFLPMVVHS

[6] = tested on: glycogen synthase kinase-3 (GSK3A per assay name; protocol says GSK3B); experiment: compounds binding glycogen synthase kinase-3 – biochemical, small-molecule microarray, 635 nm fluorescence, GSK3A, primary screen (AID 1103); details: fluorescence 635 nm, higher = more signal; also: the record names both GSK3A and GSK3B
[7] = target: Epidermal growth factor receptor (Homo sapiens) (UniProt P00533); experiment: compounds binding epidermal growth factor receptor – biochemical, small-molecule microarray, 635 nm fluorescence, primary screen (AID 1104); details: EGFR binding, higher = more signal;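 also: score merges 667 nm emission intensity with spot signal to noise over triplicate slides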
Sequence of Epidermal growth factor receptor (Homo sapiens) (P00533 whole entry, looked up): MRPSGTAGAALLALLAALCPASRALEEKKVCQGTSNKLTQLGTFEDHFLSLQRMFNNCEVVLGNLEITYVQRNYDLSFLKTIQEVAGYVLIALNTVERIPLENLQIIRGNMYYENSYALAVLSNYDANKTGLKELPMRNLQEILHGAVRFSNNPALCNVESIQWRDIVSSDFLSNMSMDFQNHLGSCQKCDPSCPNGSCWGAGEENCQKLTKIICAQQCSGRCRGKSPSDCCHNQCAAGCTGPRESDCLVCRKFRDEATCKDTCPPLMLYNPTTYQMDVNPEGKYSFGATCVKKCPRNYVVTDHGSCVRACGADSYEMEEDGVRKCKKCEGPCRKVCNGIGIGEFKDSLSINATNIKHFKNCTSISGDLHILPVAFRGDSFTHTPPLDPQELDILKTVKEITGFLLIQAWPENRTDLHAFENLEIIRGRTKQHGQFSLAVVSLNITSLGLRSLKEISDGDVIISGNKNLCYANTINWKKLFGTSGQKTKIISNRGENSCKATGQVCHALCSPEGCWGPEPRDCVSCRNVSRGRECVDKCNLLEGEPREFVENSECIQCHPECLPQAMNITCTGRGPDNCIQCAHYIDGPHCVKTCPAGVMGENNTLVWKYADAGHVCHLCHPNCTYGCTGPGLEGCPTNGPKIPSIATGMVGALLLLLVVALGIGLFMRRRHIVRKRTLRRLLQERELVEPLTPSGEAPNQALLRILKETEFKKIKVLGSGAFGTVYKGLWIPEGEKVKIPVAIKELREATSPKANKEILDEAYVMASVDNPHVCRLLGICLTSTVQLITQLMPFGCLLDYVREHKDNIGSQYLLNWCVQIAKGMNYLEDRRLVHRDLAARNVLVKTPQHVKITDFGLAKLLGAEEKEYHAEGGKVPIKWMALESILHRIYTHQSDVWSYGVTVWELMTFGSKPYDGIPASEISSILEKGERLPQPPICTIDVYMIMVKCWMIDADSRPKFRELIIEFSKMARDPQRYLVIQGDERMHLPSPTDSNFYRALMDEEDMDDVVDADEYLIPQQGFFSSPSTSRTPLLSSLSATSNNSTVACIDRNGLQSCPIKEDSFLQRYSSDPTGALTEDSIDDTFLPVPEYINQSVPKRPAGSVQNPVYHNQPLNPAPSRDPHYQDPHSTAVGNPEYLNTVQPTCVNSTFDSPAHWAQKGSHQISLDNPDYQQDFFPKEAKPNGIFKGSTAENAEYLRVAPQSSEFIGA

[8] = target: Follistatin-related protein 3 (Homo sapiens) (UniProt O95633); experiment: compounds binding follistatin-related protein 3 – biochemical, small-molecule microarray, 635 nm fluorescence, primary screen (AID 1105); details: FSTL3 binding, higher = more signal;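 also: score merges emission near 667 nm and signal to noise per printed spot across three slides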
Sequence of Follistatin-related protein 3 (Homo sapiens) (O95633 whole entry, looked up): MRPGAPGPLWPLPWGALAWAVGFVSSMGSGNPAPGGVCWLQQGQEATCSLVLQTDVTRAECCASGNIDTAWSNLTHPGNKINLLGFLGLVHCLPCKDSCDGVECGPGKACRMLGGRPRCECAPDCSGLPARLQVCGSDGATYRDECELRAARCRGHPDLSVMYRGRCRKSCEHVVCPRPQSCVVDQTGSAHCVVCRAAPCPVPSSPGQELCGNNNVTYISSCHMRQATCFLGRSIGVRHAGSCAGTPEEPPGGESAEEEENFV

[9] = target: Dickkopf-related protein 1 (Homo sapiens) (UniProt O94907); experiment: small molecules binding DKK1 protein – biochemical, small-molecule microarray, 635 nm fluorescence scan, primary screen (AID 1106); details: higher = more signal;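 also: score merges emission near 667 nm with signal to noise over three replicate slides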
Sequence of Dickkopf-related protein 1 (Homo sapiens) (O94907 whole entry, looked up): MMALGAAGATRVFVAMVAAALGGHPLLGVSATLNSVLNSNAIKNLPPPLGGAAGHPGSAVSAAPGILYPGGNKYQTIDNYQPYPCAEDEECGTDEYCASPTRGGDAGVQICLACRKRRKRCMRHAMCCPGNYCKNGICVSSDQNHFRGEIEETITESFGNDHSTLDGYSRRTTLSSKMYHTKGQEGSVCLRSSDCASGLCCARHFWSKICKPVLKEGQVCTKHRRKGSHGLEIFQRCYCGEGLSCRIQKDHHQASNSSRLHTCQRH

[10] = tested on: Inhibin beta A chain (activin A); experiment: small molecules binding activin A – biochemical, small-molecule microarray, 635 nm fluorescence scan, primary screen (AID 1107); details: INHBA, higher = more signal;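 also: mouse activin A protein probed at 4.33 µg/mL on printed slides; score merges bound-protein fluorescence near 667 nm with spot signal-to-noise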
[11] = tested on: Human papillomavirus type 1a protein E7 (residues 44-93); experiment: small molecules binding HPV E7 44-93 – biochemical, small-molecule microarray, residues 44-93, 635 nm fluorescence, primary screen (AID 1108); details: fluorescence 635 nm, higher = more signal;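 also: E7 fragment applied at 1 µg/mL in TBST for 1 h at 4 C; score combines spot fluorescence with its signal to noise ratio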
[12] = hepatitis C replication reporter changes, two-sided – Huh7 cells, luciferase reporter, HCV replication inhibitor project, primary screen (AID 1109); details: Huh7 HCV replicon luciferase reporter, 48 h; higher = more signal;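 also: huh7 hepatoma cells harbouring a luciferase neomycin HCV replicon reporter; luciferase luminescence as measure of HCV replicon replication; test concentration not given here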
[13] = target: Left-right determination factor 2 (Homo sapiens) (UniProt O00292); experiment: small molecules binding LEFTY2 protein – biochemical, small-molecule microarray, 635 nm fluorescence scan, primary screen (AID 1110); details: higher = more signal
Sequence of Left-right determination factor 2 (Homo sapiens) (O00292 whole entry, looked up): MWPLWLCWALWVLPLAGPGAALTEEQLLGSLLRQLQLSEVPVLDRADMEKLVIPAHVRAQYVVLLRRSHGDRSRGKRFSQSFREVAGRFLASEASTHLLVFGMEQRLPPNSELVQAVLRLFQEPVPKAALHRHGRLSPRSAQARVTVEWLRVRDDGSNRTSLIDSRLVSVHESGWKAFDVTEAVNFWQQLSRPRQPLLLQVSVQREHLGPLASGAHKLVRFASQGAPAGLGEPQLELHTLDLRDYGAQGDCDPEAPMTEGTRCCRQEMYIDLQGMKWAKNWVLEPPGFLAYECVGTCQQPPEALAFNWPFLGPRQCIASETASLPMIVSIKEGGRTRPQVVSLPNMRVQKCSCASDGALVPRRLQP

[14] = target: Calmodulin-1 (Homo sapiens) (UniProt P0DP23); experiment: small molecules binding calmodulin-1 with EGTA – biochemical, small-molecule microarray, Cy5-labelled CALM1, profiling panel (AID 1111); details: Cy5-CALM1 binding fluorescence, higher = more signal;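 also: labelled calmodulin applied in Tris saline Tween buffer holding calcium plus EGTA and DTT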
[15] = target: Calmodulin-1 (Homo sapiens) (UniProt P0DP23); experiment: small molecules binding Ca-loaded calmodulin-1 – biochemical, small-molecule microarray, Cy5-labelled CALM1, plus calcium, artefact control for SMM control-protein annotation, profiling panel (AID 1112); details: Cy5-CALM1 binding fluorescence, higher = more signal;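 also: score merges spot fluorescence with signal to noise from triplicate slides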
[16] = probe aWnt5a binding to arrayed compounds – biochemical, biotinylated probe, 635/667 nm fluorescence, primary screen (AID 1113); details: small-molecule microarray, higher = more signal;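 also: score merges 667 nm fluorescence intensity with signal-to-noise per printed feature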
[17] = probe aShh binding to arrayed compounds – biochemical, biotinylated probe, 635/667 nm fluorescence, primary screen (AID 1114); details: small-molecule microarray, higher = more signal;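 also: probe is biotin-labelled aShh protein from a stem cell growth factor screen; measures binding of labelled protein to compounds printed on the slide; score merges feature fluorescence at 667 nm with signal-to-noise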
[18] = probe aNog binding to arrayed compounds – biochemical, biotinylated probe, 635/667 nm fluorescence, primary screen (AID 1115); details: small-molecule microarray, higher = more signal;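 also: probe is biotinylated aNog protein used at 0.15 µg/mL for 1 h at 4 C; z-score combines 667 nm fluorescence of each spot with its signal to noise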
[19] = target: Torsin-1A-interacting protein 1 (Homo sapiens) (UniProt Q5JTV8); experiment: compound microarray binding of lysate hLAP1 – cell lysate, small-molecule microarray, COS7 lysate, 635/667 nm fluorescence, primary screen (AID 1116); details: 635 nm fluorescence, higher = more signal
Sequence of Torsin-1A-interacting protein 1 (Homo sapiens) (Q5JTV8 whole entry, looked up): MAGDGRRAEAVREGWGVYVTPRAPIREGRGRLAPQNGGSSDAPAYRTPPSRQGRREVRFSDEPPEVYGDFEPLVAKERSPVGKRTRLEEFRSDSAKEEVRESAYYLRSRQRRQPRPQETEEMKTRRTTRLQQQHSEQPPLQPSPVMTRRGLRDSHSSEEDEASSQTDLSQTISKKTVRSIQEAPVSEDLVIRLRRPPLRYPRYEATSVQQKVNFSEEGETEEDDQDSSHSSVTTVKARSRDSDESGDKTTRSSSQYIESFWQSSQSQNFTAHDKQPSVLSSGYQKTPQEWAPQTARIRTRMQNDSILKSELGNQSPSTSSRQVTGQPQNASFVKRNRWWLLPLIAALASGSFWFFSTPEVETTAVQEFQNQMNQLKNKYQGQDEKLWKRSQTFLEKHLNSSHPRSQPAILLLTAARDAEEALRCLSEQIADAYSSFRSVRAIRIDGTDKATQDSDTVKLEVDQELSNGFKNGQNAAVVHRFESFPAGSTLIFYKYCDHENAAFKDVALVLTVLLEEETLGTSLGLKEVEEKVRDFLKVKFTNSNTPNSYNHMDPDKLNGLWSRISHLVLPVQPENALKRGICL

[20] = target: Alpha-bungarotoxin (Bungarus multicinctus) (UniProt P60615); experiment: compounds binding labelled alpha-BTX control protein – biochemical, small-molecule microarray, Alexa647 label, 635/667 nm fluorescence, artefact control for SMM control protein annotation, profiling panel (AID 1117); details: alpha-BTX-A647 binding fluorescence, higher = more signal
Sequence of Alpha-bungarotoxin (Bungarus multicinctus) (P60615 whole entry, looked up): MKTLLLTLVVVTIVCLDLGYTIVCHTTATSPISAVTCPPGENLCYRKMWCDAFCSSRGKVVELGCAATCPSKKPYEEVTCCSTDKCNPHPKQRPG

Structure (SMILES)	composite z-score [1]	composite z-score [2]	composite z-score [3]	z-score [4]	composite z-score [5]	composite z-score [6]	composite z-score [7]	composite z-score [8]	composite z-score [9]	composite z-score [10]	composite z-score [11]	z-score [12]	composite z-score [13]	composite z-score [14]	composite z-score [15]	composite z-score [16]	composite z-score [17]	composite z-score [18]	composite z-score [19]	composite z-score [20]
NC(=O)NCC#Cc1ccc2c(c1)[C@]1(C(=O)N2)[C@H](C(=O)N2CCCCCCC2)[C@H]2C(=O)O[C@H](c3ccccc3)[C@H](c3ccccc3)N2[C@@H]1c1ccccc1OCCO	1.82	2.98	1.66	0.0838 (inactive)	1.39	1.38	1.7	1.71	2.26	1.86	1.37	-1.54	1.46	2.99	1.69	1.31	2.38	2.29	5.01	2.63
CC(C)CNC(=O)[C@@]1(C)c2ccccc2C(=O)N(Cc2ccc(OC(F)(F)F)cc2)[C@H]1c1ccc(CO)cc1	-0.857	0.629	1.14	0.581 (inactive)	-0.494	-0.694	-1.15	-0.877	-0.973	0.159	-1.2	0.173	-1.22	-0.381	0.787	-0.147	-0.0769	0.264	1.5	-0.36
CN(C)c1ccc(C(O)C2C=CC3C(=O)NC(=O)C3N2Nc2ccc(Cl)cc2Cl)cc1 (stereo not given)	0.189	0.88	1.09	0.701 (inactive)	0.356	0.121	-0.789	0.554	-0.336	1.43	1.36	-0.0428	-1.14	0.615	-0.327	0.0328	0.0993	1.21	0.0689	0.359
COc1ccc([Si](C)(C)[C@@H]2[C@@H](CC(=O)N(CCO)Cc3ccccc3)O[C@]3(C(=O)N(Cc4cccc(N5CCC5=O)c4)c4ccccc43)[C@H]2C)cc1	1.41	-0.163	-0.229	-0.732 (inactive)	1.07	0.583	0.475	0.875	0.313	0.552	0.411	-3.81	0.571	-0.0736	-0.322	-0.0718	-0.0709	-0.411	1.28	0.508
C=CCNC(=O)[C@H]1[C@@H]2C(=O)O[C@@H](c3ccccc3)[C@@H](c3ccccc3)N2[C@@H](c2ccc(O)cc2)[C@]12C(=O)Nc1ccc(C#CCNC(N)=O)cc12	1.5	0.24	0.262	-0.335 (inactive)	-0.327	-0.304	-0.856	-1.03	-0.351	0.323	0.0632	0.567	-0.84	-0.439	-0.0701	-0.161	-0.467	0.0863	0.239	0.543
Cc1ccc(S[C@]2(C(=O)NCCN3CCOCC3)CC(=O)N(C3Cc4ccccc4C3)[C@@H]2c2ccc(CO)cc2I)cc1	1.84	0.696	1.18	-1.16 (inactive)	-0.303	-0.909	-1.65	-0.359	-0.408	0.72	0.0913	-1.69	-1.71	-0.0071	-0.0474	0.0718	-0.0553	0.79	0.0697	1.74
CCCC=C(CCC)[C@@H](NC(=O)c1ccccc1)c1ccccc1	-0.597	0.712	1.07	-0.0542 (inactive)	-0.0829	-1.87	-0.292	-0.501	-0.0056	1.16	0.0084	-0.12	-0.621	0.323	1.09	-0.0299	0.217	0.766	-0.439	-0.445
CN1CCC(CCCO)=CC1C1CC1 (stereo not given)	0.537	-0.499	-0.896	-1.18 (inactive)	0.59	0.348	0.0647	0.0254	0.293	0.719	-0.416	0.306	0.637	-1.21	-1.36	-0.172	-0.138	-0.473	-0.434	-0.234
COC(=O)C1=C(C)N(Cc2ccccc2)c2c(C(=O)OC)c(C(=O)OC)c(C(=O)OC)c(=O)n2[C@@H]1c1ccccc1	0.119	-0.056	-0.32	-0.449 (inactive)	0.583	0.37	0.12	0.287	0.436	0.16	-0.316	0.0883	0.431	1.61	0.141	-0.0806	-0.221	-0.0286	0.812	0.732
C=C(CCCC)/C(=C/C[C@@H](OC(=O)c1ccncc1)c1ccc(CO)o1)c1cnc2ccccc2c1	0.201	0.144	-0.524	0.0419 (inactive)	1.48	1.32	1.36	1.62	1.53	1.82	-0.41	-1.13	1.48	1.38	-0.0149	0.0973	0.213	0.889	2.1	2.29
Cc1ccc(S(=O)(=O)N[C@H]2COC(=O)CC=C[C@H](C)COC(=O)N[C@@H](C)C(=O)CC=C[C@@H]2C)cc1	0.38	-0.589	-1.38	-0.381 (inactive)	0.588	0.604	0.831	1.4	2.08	0.283	-0.417	-0.47	1.05	-0.643	-1.39	-0.1	-0.0243	-0.345	0.0478	0.0411
